# Screen size: about 60,000 compounds; about 65 (0.1%) were called active. Calls follow the shape of the dose curve; as a rule, active = well fitted inhibition curve with a large enough effect; inconclusive = small, poorly fitted or top-dose-only effect; inactive = no such curve, though single readings can be large or run the other way. The entries come from a sample that favours actives as a whole. Where a call stands in place of a potency, no number is given.
# Biological target: Ubiquitin carboxyl-terminal hydrolase 2 (Homo sapiens) (UniProt O75604)
# Assay: qHTS Assay for Inhibitors of Ubiquitin-specific Protease USP2a; also: nearly all actives have a fitted effect of over 60% in size
# Details: USP2a enzymatic assay; Potency: qHTS inhibition; series mostly up to 38.3 µM
# From the text: NIH Molecular Libraries Screening Centers Network [MLSCN]
# NIH Chemical Genomics Center [NCGC]
# PI Name: Nicholson, Ben. Progenra Inc, Malvern, PA
# Homeostasis of cellular proteins is maintained through a combination of synthesis and degradation. The pathway that accounts for the majority of protein degradation is the ubiquitin-proteasomal pathway. Ubiquitin (Ub) is highly conserved in all cells and the generation of a multi-Ub chain typically targets proteins for degradation by the proteasome. However, ubiquitination is highly reversible and dynamic. Deubiquitination, the reverse process, is catalyzed through the action of enzymes referred to as isopeptidases or deubiquitinating enzymes (DUBs). This group of enzymes is collectively responsible for maintaining adequate pools of free ubiquitin and regulating the ubiquitination status of cellular proteins. The class of DUBs referred to as the ubiquitin-specific proteases (USP) family functions endoproteolytically to cleave Ub chains from a wide range of protein substrates. USP2a deubiquitinates fatty acid synthase (FASN) which has recently been identified as an emerging oncology target. To identify inhibitors of USP2a a cell-free assay was employed.
# The reporter enzyme chosen is phospholipase A2 (PLA2), which has an absolute requirement for a free amino terminus. Thus, fusion of a UBL to the N-terminus of PLA2 inactivates PLA2. When the UBL-PLA2 reporter enzyme is cleaved by USP2, the activated reporter can subsequently act on its substrate, which is the commercially available NBD C6-HPC (Invitrogen). Thus, this coupled assay gives a fluorescent read-out, which is generated through the cleavage of the PLA2 reporter enzyme. The assay, developed by Progenra, Inc. uses Ub-PLA2 and USP2a at near equal and low (nM) amounts and has been licensed for sale by LifeSensors, Inc. as the Ub-IsoPro1 kit.
# NCGC Assay Protocol Summary:
# The assay buffer, prepared fresh at the day of the assay, contains 20mM Tris-HCl pH 8.0, 2mM CaCl2, 2mM beta-Mercaptoethanol, 0.1% DMSO. 3ul of 40nM (20nM final) USP2 core, which is stored on ice, is dispensed into a medium-binding black solid Kalypsys 1,536 well plate using the Kalypsys dispenser. The assay plate is then pinned with 23nL compound with the Kalypsys pintool in columns 5-48. The controls are pinned as follows: column 1&2 two-fold dilutions of 2M NEM in duplicate; column 3 DMSO; column 4 2M NEM (final concentration 38.2mM). The assay plate is incubated at RT for 30min. Subsequently, 3uL of 40nM (20nM final) Ub-PLA2 and 40uM (20uM final) NBD C6-HPC (stored on ice and protected from light) were dispensed into the plate using the Kalypsys dispenser. Plates were read immediately (0 Hour) on an Envision (Perkin Elmer) plate reader using the following wavelengths Ex 460nm /Em 535nm. Then, the assay plates were incubated for 2.5 hours and read again on the Envision using the same settings
# Data were normalized to the to AC100 inhibition (NEM). Concentration-response curves were fitted to the normalized data and the concentration-response curves were then classified based on curve quality (r2), response magnitude and degree of measured activity. The time zero reading was used to flag fluorescence artifacts.
# Keywords: ubiquitination, deubiquitination, proteases, profluorescent, MLSMR, MLSCN, NIH Roadmap, qHTS, NCGC
# Potency is read from the fitted curve at half-maximal effect.
# Chain of Ubiquitin carboxyl-terminal hydrolase 2 (Homo sapiens) (O75604 whole entry, looked up): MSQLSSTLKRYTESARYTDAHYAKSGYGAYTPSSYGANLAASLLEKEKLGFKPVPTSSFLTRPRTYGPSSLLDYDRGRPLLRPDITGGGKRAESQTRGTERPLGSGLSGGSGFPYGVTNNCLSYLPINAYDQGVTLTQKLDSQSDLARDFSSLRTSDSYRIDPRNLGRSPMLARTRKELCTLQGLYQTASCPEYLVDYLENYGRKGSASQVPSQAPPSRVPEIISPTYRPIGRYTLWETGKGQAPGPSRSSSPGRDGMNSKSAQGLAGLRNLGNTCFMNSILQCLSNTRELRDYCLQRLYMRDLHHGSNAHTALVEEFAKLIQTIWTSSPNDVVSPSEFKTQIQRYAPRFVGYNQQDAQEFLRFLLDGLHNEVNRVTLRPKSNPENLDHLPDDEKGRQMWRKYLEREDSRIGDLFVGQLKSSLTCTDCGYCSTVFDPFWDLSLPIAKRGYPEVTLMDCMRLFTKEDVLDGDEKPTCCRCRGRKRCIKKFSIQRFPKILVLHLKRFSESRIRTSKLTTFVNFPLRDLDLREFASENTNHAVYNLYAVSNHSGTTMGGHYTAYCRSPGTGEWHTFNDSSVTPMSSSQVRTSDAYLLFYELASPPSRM
row,Structure (SMILES),Potency
1,C=CCSSCC=C,inactive
2,Clc1ccc(C(c2ccc(Cl)cc2)n2cc[n+](C[C@@H](OCc3ccc(Cl)cc3Cl)c3ccc(Cl)cc3Cl)c2)cc1,25.1 µM (active)
3,COc1ccc(C2Oc3c(I)c(OC)cc(OC)c3CC2O)cc1OC (stereo not given),inactive
4,COc1cc2c(cc1OC)[C@@H]1C(=O)c3ccc(O)c(CC=C(C)C)c3OC1CO2 (stereo not given in full),inactive
5,COC1CC(OC2CC[C@@]3(C=O)C4CC[C@]5(C)C(C6=CC(=O)OC6)CC[C@@]5(O)C4CC[C@]3(O)C2)OC(C)C1O (stereo not given in full),inactive

# Reference: PubChem BioAssay AID927 (National Center for Advancing Translational Sciences (NCATS), 2007)
